Source: PubChem BioAssay (Tox21)
Results filed as inconclusive are left out. Calls of active or inactive are those of the source. The call rests on the fitted dose curve; in most records, active means well fitted curve in the direction sought with a large enough effect in the repeat runs; inconclusive means weak or mixed curves; inactive means no such curve, though single readings can be large; an effect the other way counts as inactive or inconclusive.

molecular target: Nuclear receptor subfamily 1 group I member 2 (Homo sapiens) (UniProt O75469); assay: CYP3A4 induction through human pregnane X receptor (PXR) by small molecules, qHTS assay (AID 1346984); details: DPX-2 HepG2 PXR, CYP3A4-luciferin luminescence, 24 h; series mostly up to 46.1 µM; activation: at the top concentration
Procedure, shortened: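 DPX-2 reporter cells; 24h cpd, 37C; Luciferin-IPA 3uM final x3h; One-Glo 30 min RT; lumi read.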
Further: nearly all actives have a fitted effect of over 40% in size.
On the % scale 0 is the no-effect control and ±100 the full control effect; potency means the concentration at half of the fitted maximal effect.

| Compound | activation | Potency |
| --- | --- | --- |
| CC(=O)[C@@]1(O)CC[C@H]2[C@@H]3C=C(Cl)C4=CC(=O)[C@@H]5C[C@@H]5[C@]4(C)[C@H]3CC[C@@]21C | 0.0715% (inactive) | – |
| c1ccc2c(c1)Sc1ccccc1N2CCN1CCCC1 | – | 10 µM (active) |
| CCCCC(=O)OCC(=O)[C@]1(O)Cc2c(O)c3c(c(O)c2[C@@H](O[C@H]2C[C@H](NC(=O)C(F)(F)F)[C@H](O)[C@H](C)O2)C1)C(=O)c1c(OC)cccc1C3=O | -36.4% (inactive) | – |
| COc1ccc(CCNC[C@H](O)c2ccc(O)cc2)cc1OC | -6.72% (inactive) | – |
| C=C[C@]1(C)C[C@@H](OC(=O)CSCCN(CC)CC)[C@]2(C)[C@H](C)CC[C@]3(CCC(=O)[C@H]32)[C@@H](C)[C@@H]1O | -1.97% (inactive) | – |

molecular target: Nuclear receptor subfamily 1 group I member 2 (Homo sapiens) (UniProt O75469); assay: Human pregnane X receptor (PXR) activation by small molecules, qHTS assay (AID 1346985); details: DPX-2 HepG2 CYP3A4-luciferase, 24 h; series mostly up to 38.3 µM; activation: at the top concentration
Procedure, shortened: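 DPX-2 cells (HepG2 co-transfected with a PXR response element and a CYP3A4-promoter luciferase construct) were seeded at 2,000 per well, rested 5 hr at 37C, then exposed to DMSO-dissolved compounds for 24 hr. Activation was read as luciferase luminescence.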

| Compound | activation | Potency |
| --- | --- | --- |
| CC(=O)[C@@]1(O)CC[C@H]2[C@@H]3C=C(Cl)C4=CC(=O)[C@@H]5C[C@@H]5[C@]4(C)[C@H]3CC[C@@]21C | 4.11% (inactive) | – |
| c1ccc2c(c1)Sc1ccccc1N2CCN1CCCC1 | – | 25.1 µM (active) |
| CCCCC(=O)OCC(=O)[C@]1(O)Cc2c(O)c3c(c(O)c2[C@@H](O[C@H]2C[C@H](NC(=O)C(F)(F)F)[C@H](O)[C@H](C)O2)C1)C(=O)c1c(OC)cccc1C3=O | -0.469% (inactive) | – |
| COc1ccc(CCNC[C@H](O)c2ccc(O)cc2)cc1OC | -1.76% (inactive) | – |
| C=C[C@]1(C)C[C@@H](OC(=O)CSCCN(CC)CC)[C@]2(C)[C@H](C)CC[C@]3(CCC(=O)[C@H]32)[C@@H](C)[C@@H]1O | – | 15.8 µM (active) |
| CC(C)(C)C1(O)CCN2CC3c4ccccc4CCc4cccc(c43)C2C1 (stereo unspecified) | – | 14.1 µM (active) |
